Measurements: paper PMC4336329 (PLoS ONE, 2015)
The whole screen tested about 310,000 compounds, of which about 14,000 (4.5%) showed an effect of 50% or more. Effects have a minus sign here. Shown is part of a subset that was picked to be rich in strong results.

target: human ether-à-go-go-related gene (hERG) potassium channel (human, UniProt Q12809); test: primary screen, population patch clamp on CHO cells stably expressing hERG; higher = less effect of the substance
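Note: peak tail current of the secondary pulse compared with the same well before compound.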

human ether-à-go-go-related gene (hERG) potassium channel, sequence (Q12809 whole entry, looked up): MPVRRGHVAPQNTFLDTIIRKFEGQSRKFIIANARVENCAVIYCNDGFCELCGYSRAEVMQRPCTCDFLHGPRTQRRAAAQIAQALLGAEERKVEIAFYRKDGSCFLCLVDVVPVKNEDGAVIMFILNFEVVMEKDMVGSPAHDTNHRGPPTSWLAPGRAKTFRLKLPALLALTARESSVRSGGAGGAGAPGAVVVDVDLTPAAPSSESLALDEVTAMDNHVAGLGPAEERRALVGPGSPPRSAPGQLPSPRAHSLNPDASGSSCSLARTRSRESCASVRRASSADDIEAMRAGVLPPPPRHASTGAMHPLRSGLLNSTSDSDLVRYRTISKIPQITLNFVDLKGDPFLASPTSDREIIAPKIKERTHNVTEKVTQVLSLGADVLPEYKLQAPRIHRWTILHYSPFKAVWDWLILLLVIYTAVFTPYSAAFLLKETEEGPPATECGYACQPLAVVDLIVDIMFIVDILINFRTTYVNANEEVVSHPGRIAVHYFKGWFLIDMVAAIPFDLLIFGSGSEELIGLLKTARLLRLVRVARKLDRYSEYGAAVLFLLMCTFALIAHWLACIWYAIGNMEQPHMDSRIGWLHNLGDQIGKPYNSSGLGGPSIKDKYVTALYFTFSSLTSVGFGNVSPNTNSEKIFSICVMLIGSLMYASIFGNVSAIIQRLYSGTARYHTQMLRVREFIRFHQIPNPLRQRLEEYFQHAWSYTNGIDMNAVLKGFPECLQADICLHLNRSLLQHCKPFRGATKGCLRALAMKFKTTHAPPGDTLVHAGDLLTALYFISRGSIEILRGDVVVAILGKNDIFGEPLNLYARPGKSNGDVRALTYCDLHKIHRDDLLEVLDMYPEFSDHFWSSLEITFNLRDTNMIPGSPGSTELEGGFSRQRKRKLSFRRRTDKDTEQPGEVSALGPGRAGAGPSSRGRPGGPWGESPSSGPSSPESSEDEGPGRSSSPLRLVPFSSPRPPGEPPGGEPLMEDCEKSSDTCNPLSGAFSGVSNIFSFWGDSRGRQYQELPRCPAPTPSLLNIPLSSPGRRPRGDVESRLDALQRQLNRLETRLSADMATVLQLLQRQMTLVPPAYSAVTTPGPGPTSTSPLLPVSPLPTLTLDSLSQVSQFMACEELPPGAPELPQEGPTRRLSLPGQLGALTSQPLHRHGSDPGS

Row | Compound | hERG current change (%, negative = inhibition) at 10uM [%]
1 | Cc1sc2ncnc(N[C@@H](Cc3ccccc3)C(=O)O)c2c1C | 14
2 | CC12CCC(C(=O)NNC(=O)c3ccc(F)cc3)(OC1=O)C2(C)C (stereo not shown) | 24.6
3 | COc1ccc(-n2c(CNCCc3ccc(C)cc3)nc3ccccc3c2=O)cc1 | -32.8
4 | COc1ccc(C(=O)C2CCCN(Cc3ccsc3)C2)cc1OC (stereo not shown) | -73.8
5 | C=CCn1cnc2c(c1=O)c1nc3ccccc3nc1n2/N=C/c1cc(OC)c(OC)c(OC)c1 | -22.1
6 | COc1cccc(C(=O)/C=C/c2ccc(N3CCCCC3)c([N+](=O)[O-])c2)c1 | -3.01
7 | O=C(NCc1ccc2c(c1)OCO2)c1cc(-c2ccncc2)nc2ccccc12 | -67
8 | CCc1nc(C)c(C#N)c2cc(OC)c(OC)cc12 | 1.21
9 | Cl.O=C(NCCOC(=O)c1ccc(C(=O)OCCNC(=O)c2cccnc2)s1)c1cccnc1 | 7.73
10 | CN(Cc1ccccc1)C(=S)Nc1ccc(OC(F)F)cc1 | -21.2
11 | Cc1cc(C)nc(N/N=C/c2cn[nH]c2-c2ccc(F)cc2)n1 | 8.66
12 | CCOC(=O)C1CCCN(S(=O)(=O)c2ccc(C)cc2)C1 (stereo not shown) | -2.86
13 | Cc1cc2cc3c(cc2nc1SCC(=O)N1CCOCC1)OCO3 | 2.58
14 | O=C(CCl)Nc1nc(-c2ccco2)c(-c2ccco2)s1 | -10.1
15 | O=C1CCc2cc(S(=O)(=O)N3CCC(C(=O)NCc4ccccn4)CC3)ccc2N1 | 16.9
16 | COc1ccc(-n2c(O)c(C=NCCCn3ccnc3)c(=O)[nH]c2=O)cc1 | 14.1
17 | O=C(NCc1cccs1)c1cc(-c2ccccc2)nn1CC1CC(c2cccc([N+](=O)[O-])c2)=NO1 (stereo not shown) | -66.9
18 | Cc1cccc(C(=O)N2N=C(c3ccc(NS(C)(=O)=O)cc3)CC2c2cccs2)c1 (stereo not shown) | -8.44
19 | COc1ccc(OC)c(CCNC(=O)Cn2nc(C)c3c(C)n(-c4ccccc4)nc3c2=O)c1 | 5
20 | O=C(c1ccccc1Oc1ccccc1)N1CCN(c2ccc(F)cc2)CC1 | -33.9
21 | COc1ccccc1/C=N/NC(=O)COCC(=O)N/N=C/c1ccccc1OC | 3.56
22 | Cc1ccc(C)c(S(=O)(=O)NCCCc2ccccc2)c1 | -1.65
23 | COc1ccc(-c2cc(C(=O)N3CCN(C(=O)c4ccco4)CC3)[nH]n2)cc1 | -31.6

Row | Compound | hERG current change (%, negative = inhibition) at 10uM [%]
24 | CC(C)Cn1c(O)c2ccc(C(=O)N=NC(=O)c3cccnc3)cc2c1O | 17
25 | COc1ccc(-c2csc(N(CCCN(C)C)C(=O)c3cccs3)n2)cc1.Cl | -73.9
26 | Cc1ccc(-n2cc(C(=O)c3ccccc3O)cn2)cc1 | 19.8
27 | CCC1(C)Cc2nc3[nH]c(=S)n(-c4ccccc4)c(=O)c3cc2CO1 (stereo not shown) | 17.6
28 | CCN(CC)S(=O)(=O)c1ccc(C(=O)NCC2(N3CCOCC3)CCCCC2)cc1 | -67.3
29 | Cc1ccccc1-c1nc(CN2CCC(C(=O)NCCCN3CCCC(C)C3)CC2)c(C)o1 (stereo not shown) | 28.6
30 | COc1cccc(OCc2cc(C(=O)N3CCN(C(C)=O)CC3)no2)c1 | -1.97
31 | Cc1cc(Br)ccc1NS(=O)(=O)c1c(C)[nH]c(=O)[nH]c1=O | 11.6
32 | COc1ccc(OCC(=O)N2CCN(c3nnc(-c4ccccc4)c4ccccc34)CC2)cc1 | -64.4
33 | COc1ccc(-n2c(C)c(C)c3c(NCCCN(C)C)ncnc32)cc1 | -53.1
34 | COc1ccccc1C(=O)Nc1nc(-c2cccs2)c(NC(C)=O)s1 | -7.05
35 | O=C(NC(=S)NCC1CCCO1)c1cccc([N+](=O)[O-])c1 (stereo not shown) | 2.05
36 | CCC1(CC)NC(=O)N(CC(=O)OC(C)C(=O)Nc2ccccc2OC)C1=O (stereo not shown) | 32.3
37 | O=C(NCCCn1ccnc1)c1cc(-c2ccc(Cl)cc2)nc2ccccc12 | -68.8
38 | CCCc1nnc(SCC(=O)N2CCOCC2)n1CC1CCCO1 (stereo not shown) | 23.6
39 | Cc1cc2oc(=O)cc(CN3CCCCC3C)c2cc1Cl (stereo not shown) | -0.834
40 | COc1ccc(/C=N/NC(=O)CN2CCN(Cc3ccccc3)CC2)cc1Br | -68
41 | CCCOc1ccc(N2C(=O)CC(SC(=NCC)NCC)C2=O)cc1 (stereo not shown) | 11.9
42 | CCC(=O)/C=C1\Sc2ccc(OC)cc2N1CCO | -0.298
43 | COC(=O)c1ccccc1NC(=O)CN1CCC(NC(=O)c2ccc(C)cc2)CC1 | 8.67
44 | COc1ccccc1N1CCN(C2CCCN(C(=O)CC(F)(F)F)C2)CC1 (stereo not shown) | 12.4
45 | COc1ccc(CN2CCN(C(=O)Cc3ccccc3)CC2)c(OC)c1 | -31.5
46 | O=C(CCc1ccccc1)NNC(=O)c1ccc(NC(=O)c2ccccc2)cc1 | 2.53
